Data reported in PubChem BioAssay (EPA / NIEHS).
Results filed as inconclusive are left out. Calls of active or inactive are those of the source. Rule for the calls: active = hit-call score of the fitted dose curve at least 0.9, where 1 is the maximum; inconclusive = response in the unintended direction; inactive = score below 0.9.

experiment: CCTE_Harrill_HTTr_CellCount_MCF7: CCTE's Cell Proliferation Assessment for the High-Throughput Transcriptomics (HTTr) Platform, Harrill Lab (AID 2284012);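 note: intended direction is loss of nuclei count meaning fewer cells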
How it was run: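 Cell count from high-content imaging of Hoechst-labeled nuclei serves as viability/growth readout. Chemicals were applied to MCF-7 cells in eight concentrations for six hours, with fitting in both directions relative to DMSO.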

Compound	outcome
CCCCOC(=O)c1ccccc1	inactive
NC(=O)N1c2ccccc2C=Cc2ccccc21	inactive
NC(N)=O	inactive
CCCCN1C(=O)[C@@H]([C@H](O)C2CCCCC2)NC(=O)C12CCN(Cc1ccc(Oc3ccc(C(=O)O)cc3)cc1)CC2	inactive
C[C@@H](Oc1ccc(CNC(=O)c2cccnc2Oc2ccc3c(c2)OCO3)c(F)c1)C(=O)O	inactive
c1ccc2c(c1)-c1cccc3c1c-2cc1ccccc13	inactive
COS(C)(=O)=O	inactive
CCCCCCCCN(C)C	inactive
Cn1cc[nH]c1=S	inactive
C[C@]12C=CC(=O)C=C1CC[C@H]1[C@@H]3C[C@@H](O)[C@](O)(C(=O)CO)[C@@]3(C)C[C@H](O)[C@@]12F	inactive
NC(=O)N(O)[C@@H]1COc2cc(OCc3ccccc3)ccc21	inactive
Cc1nc(-c2ccccn2)ncc1C(=O)Nn1cc(C)c2cc(F)ccc21	inactive
CCCC(CCC)C(=O)O	inactive
CC(=O)c1ccccc1	inactive
O=C(O)c1ccc2c(c1)nc(C(=O)NC1CCN(C3CC3)CC1)n2Cc1cc(-c2ccc(Cl)s2)on1	inactive
O=C(N[C@H](CO)[C@H](O)c1ccc([N+](=O)[O-])cc1)C(Cl)Cl	inactive
C=CN1CCCC1=O	inactive
CCn1nc(C)c2c1C(=O)NCC(c1ccc(O)cc1)=N2	inactive
CC1(C)C(=O)N(Cl)C(=O)N1Cl	inactive
OC[C@H]1O[C@@H]2O[C@H]3[C@H](O)[C@@H](O)[C@@H](O[C@H]4[C@H](O)[C@@H](O)[C@@H](O[C@H]5[C@H](O)[C@@H](O)[C@@H](O[C@H]6[C@H](O)[C@@H](O)[C@@H](O[C@H]7[C@H](O)[C@@H](O)[C@@H](O[C@H]1[C@H](O)[C@H]2O)O[C@@H]7CO)O[C@@H]6CO)O[C@@H]5CO)O[C@@H]4CO)O[C@@H]3CO	inactive
OCCNCCO	inactive
CCc1cccc(CC)c1N	inactive
CCCCCCOC(=O)CC(CC(=O)OCCCCCC)(OC(=O)CCC)C(=O)OCCCCCC	inactive
